# Data reported in PubChem BioAssay (NCATS).
# This is one part of the list. Results filed as inconclusive are left out. Activity calls are given as the source filed them. Calls come from the whole dose curve; as a rule, active = well fitted curve in the direction sought with a large enough effect; inconclusive = small, poorly fitted or top-dose-only effect, or another doubt; inactive = no such curve, though single readings can be large; an effect the other way counts as inactive or inconclusive.
# How the values were obtained:
# [1] = target: Phosphoglycerate kinase, glycosomal (Trypanosoma brucei brucei) (UniProt P07378); test: qHTS for inhibitors of Phosphogylcerate Kinase: Hit Validation Screen (AID 686980); details: TbPGK coupled GAPDH assay, Kinase-Glo luminescence; note: nearly all actives have a fitted effect of over 65% in size
# Phosphoglycerate kinase, glycosomal (Trypanosoma brucei brucei), sequence (P07378 whole entry, looked up): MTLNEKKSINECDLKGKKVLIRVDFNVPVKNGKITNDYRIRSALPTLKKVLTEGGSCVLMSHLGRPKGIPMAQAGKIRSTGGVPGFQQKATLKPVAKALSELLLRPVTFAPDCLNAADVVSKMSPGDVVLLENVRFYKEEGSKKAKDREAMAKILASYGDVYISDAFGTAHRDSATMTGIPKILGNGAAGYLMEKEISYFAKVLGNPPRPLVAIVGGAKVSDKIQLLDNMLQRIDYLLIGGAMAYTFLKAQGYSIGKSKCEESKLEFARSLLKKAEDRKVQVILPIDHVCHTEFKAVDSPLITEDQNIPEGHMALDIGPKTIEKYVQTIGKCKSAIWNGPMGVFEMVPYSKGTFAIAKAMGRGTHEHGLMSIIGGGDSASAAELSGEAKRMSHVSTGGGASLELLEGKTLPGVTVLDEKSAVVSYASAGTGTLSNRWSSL
# How it was run: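 Recombinant glycosomal PGK reaction used 1,3-bisphosphoglycerate generated in-well by GAPDH (100nM final) in 100mM TEA pH 7.6, 5mM MgCl2, 0.01% Tween-20. After 60 minutes at room temperature, ATP was read by Kinase-Glo Plus luminescence end-point.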
# [2] = target: DNA polymerase iota (Homo sapiens) (UniProt Q9UNA4); test: qHTS for Inhibitors of Polymerase Iota: Confirmatory Assay for Cherry-picked Compounds (AID 720496); details: Pol iota primer extension, TAMRA/BHQ fluorescence
# DNA polymerase iota (Homo sapiens), sequence (Q9UNA4 whole entry, looked up): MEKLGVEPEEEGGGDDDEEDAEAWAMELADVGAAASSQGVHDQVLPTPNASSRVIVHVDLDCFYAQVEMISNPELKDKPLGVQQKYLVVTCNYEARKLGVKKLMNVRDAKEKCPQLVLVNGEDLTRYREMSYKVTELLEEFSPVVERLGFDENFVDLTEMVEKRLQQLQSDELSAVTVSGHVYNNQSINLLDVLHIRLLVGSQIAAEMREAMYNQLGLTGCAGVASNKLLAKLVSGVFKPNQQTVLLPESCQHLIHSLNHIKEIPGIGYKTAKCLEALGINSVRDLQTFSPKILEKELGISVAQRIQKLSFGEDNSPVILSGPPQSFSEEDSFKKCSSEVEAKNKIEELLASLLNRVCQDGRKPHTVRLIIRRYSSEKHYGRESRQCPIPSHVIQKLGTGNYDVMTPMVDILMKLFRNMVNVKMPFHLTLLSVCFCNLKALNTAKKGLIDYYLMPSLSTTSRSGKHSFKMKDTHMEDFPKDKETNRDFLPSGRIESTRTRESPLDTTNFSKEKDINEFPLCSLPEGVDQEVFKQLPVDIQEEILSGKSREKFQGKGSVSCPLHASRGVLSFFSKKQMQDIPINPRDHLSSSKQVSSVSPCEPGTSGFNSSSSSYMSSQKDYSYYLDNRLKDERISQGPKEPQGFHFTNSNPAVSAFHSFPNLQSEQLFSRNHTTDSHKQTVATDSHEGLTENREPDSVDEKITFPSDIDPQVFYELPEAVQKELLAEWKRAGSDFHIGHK
# How it was run: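 Enzyme (10 nM Pol iota) and compound sit together for 15 min at room temperature. Adding annealed primer/TAMRA-reporter/BHQ-2-template substrate, 50 nM final, starts the reaction, which is followed by fluorescence over 10 min.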
# [3] = qHTS for Inhibitors of WRN Helicase: Thiazole Orange DNA Binding Counterscreen (AID 720499); details: thiazole orange DNA binding displacement, fluorescence; series mostly up to 57.1 µM;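 note: drop in dye fluorescence marks compound binding to DNA; nearly all actives have a fitted effect of over 60% in size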
# How it was run: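 Unlabeled DNA at 50 nM is mixed with 100 nM thiazole orange, compounds are pin-transferred in, the plate sits 15 min at room temperature, and fluorescence is then read at 480 nm excitation, 530 nm emission.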
# [4] = target: DNA polymerase kappa (Homo sapiens) (UniProt Q9UBT6); test: qHTS for Inhibitors of Polymerase Kappa: Confirmatory Assay for Cherry-picked Compounds (AID 720501); details: purified Pol-kappa, fluorescent strand-displacement substrate
# DNA polymerase kappa (Homo sapiens), sequence (Q9UBT6 whole entry, looked up): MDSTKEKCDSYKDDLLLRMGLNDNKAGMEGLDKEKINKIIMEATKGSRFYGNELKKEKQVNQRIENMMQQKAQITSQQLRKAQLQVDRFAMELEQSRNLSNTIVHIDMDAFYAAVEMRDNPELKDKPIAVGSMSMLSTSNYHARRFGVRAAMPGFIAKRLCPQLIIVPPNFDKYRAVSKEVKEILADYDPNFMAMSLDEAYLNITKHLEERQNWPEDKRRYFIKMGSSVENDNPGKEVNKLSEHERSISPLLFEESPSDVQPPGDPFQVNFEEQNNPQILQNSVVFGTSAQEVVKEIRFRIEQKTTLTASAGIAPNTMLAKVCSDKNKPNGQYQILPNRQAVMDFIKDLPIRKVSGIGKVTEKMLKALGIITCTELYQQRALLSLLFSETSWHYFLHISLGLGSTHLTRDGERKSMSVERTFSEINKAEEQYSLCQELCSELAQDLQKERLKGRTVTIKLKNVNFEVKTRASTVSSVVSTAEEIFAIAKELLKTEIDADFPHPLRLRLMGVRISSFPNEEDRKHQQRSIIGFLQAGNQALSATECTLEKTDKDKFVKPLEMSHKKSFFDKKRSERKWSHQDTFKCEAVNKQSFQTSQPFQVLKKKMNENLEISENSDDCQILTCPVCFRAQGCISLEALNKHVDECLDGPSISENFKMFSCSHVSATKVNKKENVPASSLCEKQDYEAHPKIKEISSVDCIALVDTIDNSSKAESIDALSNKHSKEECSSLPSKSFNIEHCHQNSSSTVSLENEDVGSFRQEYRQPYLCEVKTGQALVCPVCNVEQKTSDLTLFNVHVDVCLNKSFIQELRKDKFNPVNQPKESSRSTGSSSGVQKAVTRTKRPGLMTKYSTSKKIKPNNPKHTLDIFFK
# How it was run: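 Human Pol-kappa, dispensed at 10 nM, was preincubated with compounds for 15 min at room temperature. Reactions were started with primer/template substrate (50 nM final) carrying a TAMRA reporter strand and BHQ-2-quenched template, and fluorescence (ex 525/em 598 nm) was read at 0 and 10 min.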
# [5] = target: RecQ-like DNA helicase BLM (Homo sapiens) (UniProt P54132); test: qHTS for Inhibitors of WRN Helicase: BLM Helicase Counterscreen for WRN Inhibitors (AID 720503); details: Recombinant BLM helicase DNA unwinding, red fluorescence; series mostly up to 57.1 µM; note: nearly all actives have a fitted effect of over 60% in size
# RecQ-like DNA helicase BLM (Homo sapiens), sequence (P54132 whole entry, looked up): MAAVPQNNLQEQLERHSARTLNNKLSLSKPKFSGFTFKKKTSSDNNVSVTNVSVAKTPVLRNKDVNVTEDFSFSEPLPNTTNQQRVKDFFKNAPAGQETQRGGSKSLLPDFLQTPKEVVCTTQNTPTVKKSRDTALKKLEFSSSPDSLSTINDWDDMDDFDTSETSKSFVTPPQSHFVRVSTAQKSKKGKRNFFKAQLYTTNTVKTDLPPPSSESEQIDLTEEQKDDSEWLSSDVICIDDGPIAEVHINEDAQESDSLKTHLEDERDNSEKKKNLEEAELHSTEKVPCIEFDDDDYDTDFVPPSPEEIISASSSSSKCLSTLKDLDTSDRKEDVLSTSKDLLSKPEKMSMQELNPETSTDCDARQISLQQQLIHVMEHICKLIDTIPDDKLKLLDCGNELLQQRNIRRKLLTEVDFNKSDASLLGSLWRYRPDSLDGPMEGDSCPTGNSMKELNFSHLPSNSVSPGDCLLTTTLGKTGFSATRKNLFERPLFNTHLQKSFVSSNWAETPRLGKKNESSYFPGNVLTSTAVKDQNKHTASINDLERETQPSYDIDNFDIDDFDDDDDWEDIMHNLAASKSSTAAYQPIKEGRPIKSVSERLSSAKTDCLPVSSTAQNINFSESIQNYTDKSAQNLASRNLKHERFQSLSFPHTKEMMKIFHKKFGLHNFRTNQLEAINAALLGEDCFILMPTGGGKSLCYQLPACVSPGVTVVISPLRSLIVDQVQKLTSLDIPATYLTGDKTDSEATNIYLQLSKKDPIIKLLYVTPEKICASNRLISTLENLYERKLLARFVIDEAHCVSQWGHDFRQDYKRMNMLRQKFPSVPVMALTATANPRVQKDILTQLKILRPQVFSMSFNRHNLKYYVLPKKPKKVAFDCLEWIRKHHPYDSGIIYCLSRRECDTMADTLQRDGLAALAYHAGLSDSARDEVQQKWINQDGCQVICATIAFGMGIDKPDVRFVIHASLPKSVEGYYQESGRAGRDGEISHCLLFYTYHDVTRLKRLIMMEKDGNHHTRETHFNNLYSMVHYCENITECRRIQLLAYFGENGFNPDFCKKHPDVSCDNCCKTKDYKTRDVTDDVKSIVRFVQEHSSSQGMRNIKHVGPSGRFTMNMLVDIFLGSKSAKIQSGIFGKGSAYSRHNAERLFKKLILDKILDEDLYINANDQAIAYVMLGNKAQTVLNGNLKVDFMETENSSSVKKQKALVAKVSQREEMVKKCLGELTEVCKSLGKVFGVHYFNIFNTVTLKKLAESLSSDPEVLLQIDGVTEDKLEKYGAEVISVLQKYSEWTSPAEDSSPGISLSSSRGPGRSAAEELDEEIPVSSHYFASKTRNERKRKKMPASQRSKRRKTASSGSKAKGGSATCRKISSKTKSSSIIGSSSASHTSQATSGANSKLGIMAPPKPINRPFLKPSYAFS
# How it was run: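 BLM at 1 nM was preincubated with compound for 15 min at room temperature in 25 mM Tris-HCl pH 8.0, 50 mM NaCl, 2 mM MgCl2, 1 mM DTT and 0.01% Tween-20. Unwinding was started with 100 nM DNA and 2 mM ATP (final). Fluorescence (ex 525/em 598 nm) was read twice, 15 min apart, and normalized to enzyme-free and DMSO controls.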
# Potency is the fitted concentration of half-maximal effect.
structure (smiles),measurement,setting,value
O=C(CSc1nc2ccccc2c(=O)[nH]1)Nc1nc(-c2ccc(Br)cc2)cs1,Potency,[1],4.11 µM (active)
same,Potency,[2],21.2 µM (active)
O=C(COC(=O)CCC(=O)c1cccs1)NCc1ccco1,Potency,[2],23.8 µM (active)
C=CC1=C(C(=O)O)N2C(=O)[C@@H](NC(=O)/C(=N/OCC(=O)O)c3csc(N)n3)[C@H]2SC1,Potency,[1],0.116 µM (active)
same,Potency,[2],2.67 µM (active)
CC1=NN(c2ccc(Cl)c(C(=O)O)c2)C(=O)/C1=C/c1ccc(-c2ccccc2[N+](=O)[O-])o1,Potency,[3],inactive
Cc1ccc(C(=O)O)cc1-c1ccc(/C=C2\SC(=O)N(CC(=O)Nc3ccc4c(c3)OCO4)C2=O)o1,Potency,[1],8.19 µM (active)
same,Potency,[2],7.52 µM (active)
ON=C1/C(=N\O)CC2(C/C1=N/O)OCCO2,Potency,[2],59.7 µM (active)
CN(C)CCNC(=O)c1ccc(Cl)c2cc3ccccc3nc12,Potency,[2],67 µM (active)
same,Potency,[4],21.2 µM (active)
COc1cccc2c1C(=O)c1c(O)c3c(c(O)c1C2=O)CC(O)(C(C)=NNC(=O)c1ccc(Cl)c(Cl)c1)CC3OC1CC(N)C(O)C(C)O1 (stereo not given),Potency,[3],inactive
same,Potency,[5],4.29 µM (active)
COc1ccc2[nH]c3c(C)c4cc[n+](C)cc4c(C)c3c2c1,Potency,[2],2.99 µM (active)
same,Potency,[4],1.34 µM (active)
Cc1ccnc(NC(=O)c2ccoc2C)c1,Potency,[1],14.6 µM (active)
CC(/C=N/NC(=O)c1cc(-c2ccc3ccccc3c2)n[nH]1)=C\c1ccco1,Potency,[2],75.2 µM (active)
CCc1ccc2nc3sc(C(=O)Nc4nnc(CC)s4)c(N)c3cc2c1,Potency,[2],47.4 µM (active)
same,Potency,[3],inactive
same,Potency,[5],10.8 µM (active)
Cc1cc(/C=C2\SC(=O)N(C)C2=O)c(C)n1-c1cccc(C(=O)O)c1,Potency,[2],47.4 µM (active)
same,Potency,[4],9.47 µM (active)
N#C/C(=C\C1=C(N2CCOCC2)C(=C\c2ccccc2)/CC1)C(=O)Nc1ccccc1F,Potency,[3],inactive
same,Potency,[5],21.5 µM (active)
CCOc1ccccc1/C=c1\sc2nc(-c3ccco3)nn2c1=O,Potency,[4],47.4 µM (active)
O=C1COc2c1ccc(O)c2O,Potency,[2],33.6 µM (active)
same,Potency,[4],6.7 µM (active)
Cc1ccc(-c2nc(SCc3ccc(Br)cc3)n3[nH]c(=O)cc3n2)cc1,Potency,[1],9.19 µM (active)
same,Potency,[3],inactive
same,Potency,[4],16.8 µM (active)
same,Potency,[5],4.82 µM (active)
NC(CSC(c1ccccc1)(c1ccccc1)c1ccc(-c2ccccc2)cc1)C(=O)O (stereo not given),Potency,[4],67 µM (active)
CN(C)c1nc(Nc2ccc(Cl)c(Cl)c2)nc(N(C)C)n1,Potency,[3],inactive
same,Potency,[5],inactive
COc1ccc(Cl)cc1NC(=O)CCS(=O)(=O)c1ccc(Br)cc1,Potency,[1],5.17 µM (active)
same,Potency,[2],18.9 µM (active)
same,Potency,[3],inactive
same,Potency,[5],4.82 µM (active)
CCOc1ccccc1C(=O)NCc1ccco1,Potency,[3],inactive
same,Potency,[5],19.2 µM (active)
CCOc1cccc2c1N[C@@H](c1ccc(C(=O)O)cc1)[C@H]1CC=C[C@@H]21,Potency,[2],33.6 µM (active)
same,Potency,[4],2.38 µM (active)
Cc1ccc2cc(/C=N/Nc3ccc(C(=O)O)cc3)c(Cl)nc2c1,Potency,[4],26.7 µM (active)
CCN(CC)CCOc1ccc2c(c1)C(=NNC(=O)c1ccccn1)c1cc(OCCN(CC)CC)ccc1-2,Potency,[3],2.15 µM (active)
same,Potency,[5],inactive
CCOC(=O)C1=C(c2ccc(OC)cc2)C(=O)c2ccccc2C1=O,Potency,[2],75.2 µM (active)
COc1ccc(CNC(=O)c2nnn(CC(=O)Nc3cc(C)cc(C)c3)c2N)cc1,Potency,[4],47.4 µM (active)
COc1ccc(Cl)cc1-c1cc(C(=O)Nc2cc(OC)c(OC)c(OC)c2)[nH]n1,Potency,[3],inactive
same,Potency,[5],27.1 µM (active)
CCN(c1ccc(Cl)cc1)S(=O)(=O)c1nnc(NC(=O)c2ccco2)s1,Potency,[2],75.2 µM (active)
Cc1cc(/C=N/Nc2ccc([N+](=O)[O-])cn2)c(C)n1-c1cccc(C(=O)O)c1,Potency,[2],67 µM (active)
O=C(O)C(c1ccccc1)N1C(=O)/C(=C\c2ccc(-c3cccc(Cl)c3)o2)SC1=S (stereo not given),Potency,[2],67 µM (active)
same,Potency,[4],29.9 µM (active)
Cc1c(CC(=O)N2CCN(C(=O)C3COc4ccccc4O3)CC2)c(=O)oc2c(O)c(O)ccc12 (stereo not given),Potency,[1],2.59 µM (active)
same,Potency,[2],15 µM (active)
same,Potency,[3],inactive
same,Potency,[5],1.52 µM (active)
CN1CCN(CCCNC(=O)c2ccc(/C=C3\Oc4ccccc4N(Cc4ccc(Cl)cc4)C3=O)cc2)CC1,Potency,[2],42.3 µM (active)
C=CCn1c(C)cc(C2=NNC(=NCC)SC2)c1C,Potency,[1],11.6 µM (active)
CN1CCN(S(=O)(=O)c2cccc(C(=O)Nc3sccc3C#N)c2)CC1,Potency,[3],inactive
